Measured values: the supplement of paper PMC3334620
In all, about 33,000 sequences were measured (“E-score (-0.5 to 0.5)”: median about -0.012, highest 2% from about 0.27 on). Only a selection was taken, and the highest values are over-represented in it overall.

Biological target: T1, Vhr1 (UniProt P40522)
T1 sequence: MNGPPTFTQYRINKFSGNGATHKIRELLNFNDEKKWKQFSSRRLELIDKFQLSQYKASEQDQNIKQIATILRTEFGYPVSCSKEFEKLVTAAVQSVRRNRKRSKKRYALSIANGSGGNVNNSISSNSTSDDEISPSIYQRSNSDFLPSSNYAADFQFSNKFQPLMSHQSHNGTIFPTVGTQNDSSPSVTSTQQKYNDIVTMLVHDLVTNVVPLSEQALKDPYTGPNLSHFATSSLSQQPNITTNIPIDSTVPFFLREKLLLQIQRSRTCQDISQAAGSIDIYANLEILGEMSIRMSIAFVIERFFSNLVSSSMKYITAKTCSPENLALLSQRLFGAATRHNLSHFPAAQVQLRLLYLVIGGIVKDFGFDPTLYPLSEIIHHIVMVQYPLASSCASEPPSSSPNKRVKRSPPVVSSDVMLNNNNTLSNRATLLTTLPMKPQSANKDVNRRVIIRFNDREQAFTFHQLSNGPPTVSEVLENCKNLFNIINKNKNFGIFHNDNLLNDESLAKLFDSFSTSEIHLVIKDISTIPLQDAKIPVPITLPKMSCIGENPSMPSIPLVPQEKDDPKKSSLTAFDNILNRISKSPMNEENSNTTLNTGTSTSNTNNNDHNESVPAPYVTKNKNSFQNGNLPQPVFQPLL
Test: PBM E-score (8-mer binding enrichment) (E-score (-0.5 to 0.5)); higher = stronger / more preferred TF binding
Settings: protein concentration: 200 nM; construct: GST-full length
Method: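 Universal 'all 10-mer' protein binding microarrays (Agilent AMADID 015681) probed with GST-tagged S. cerevisiae TFs (full-length or DBD) made by in vitro transcription/translation (PURExpress), about 100-200 nM. Bound TF was detected with fluorescent anti-GST. Each ungapped 8-mer (which stands for itself and its reverse complement) is scored by the PBM enrichment score (E-score), a modified Wilcoxon-Mann-Whitney statistic from -0.5 to +0.5, computed with the Universal PBM Analysis Suite. Scale: above 0.35 generally sequence-specific binding.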

Sequence | PBM E-score
GGCTCCTA | -0.136
CGATGAAA | -0.0595
AGAGGTAT | 0.144
CAGAAGAG | -0.189
ATGAGTGC | 0.0758
ACTCAGCG | 0.133
CCCGATGC | -0.18
CGGTCGAC | 0.0782
ATTATTGA | 0.036
CACGTGAC | 0.108
CCTGACTC | 0.479
AGTCAGTA | 0.323
GCTGATGA | 0.185
ACCCATAG | 0.0609
CCTCACGC | 0.0696
AATCATGC | 0.304
TCAGAACA | 0.00034
AGAGCGAC | 0.0123
ACGAATCC | 0.117
ACACGACT | 0.277
CGACTCTC | 0.278
AGGGAGTG | 0.042
AATGATTG | 0.199
AAGACTCC | 0.158

Sequence | PBM E-score
ACCTCCTG | -0.139
GTTAGTTA | 0.137
ACTGGCGA | 0.124
ATTCAGTG | 0.0826
GGTGGTCA | 0.00378
GGCAGTGA | 0.0755
GGCGCGCA | 0.121
CCCCACCA | 0.0983
GGTCGACC | 0.32
GTCATGAC | 0.31
CGTCAGGC | -0.213
CGGTAGAC | -0.00049
CCCCCACC | -0.341
CTAGTTGA | 0.202
ACGGTAAC | 0.0764
AGTCGCTG | 0.216
ATTCGGCC | 0.0234
ACTTCTGG | -0.04
GACCCACC | 0.224
AAGCTACC | 0.00426
TGACTCAA | 0.468
CTCTCATC | -0.131
CATAGTCC | 0.115
CTGGCTCC | 0.0343

Sequence | PBM E-score
CCTCACAC | -0.0104
AAGTCAGC | 0.281
ACTCAGCC | 0.151
CGCAGTCA | 0.363
GCTTAGTA | -0.171
AGAGTCAA | 0.112
GAGTCAAC | 0.403
GCATTGAC | -0.0613
AGTCATAT | 0.421
GATAATCA | 0.301
CGATTCAG | 0.12
GTCACCGA | 0.256
GTACTCAC | 0.263
CATTTGAA | -0.0815
CCAATCAG | -0.0885
CATAATCG | 0.0927
ACTGACCA | -0.0638
CCGAACCA | 0.0572
TAACAGAA | -0.069
CACTCCTA | -0.262
AGGTGGAG | -0.191
CTAATATA | -0.0362
GCTCATCC | 0.0555
AACCTCAG | -0.103

Sequence | PBM E-score
GAATCAGA | 0.319
ACCCAGGT | 0.0206
AGAGAGTC | 0.215
ACTCACAT | 0.286
ACACTTAG | 0.00688
CACACAGG | 0.272
ATGTGTGA | 0.29
ACAACCCC | -0.061
ACAGTTCC | -0.00019
AGTATATA | 0.33
AATCATCG | 0.334
ATGACTGA | 0.368
GTAGGTAA | -0.114
AACCTCTC | -0.172
CATGCATA | 0.0152
AAATCACC | 0.312
ACATGACT | 0.446
CATGAGTC | 0.477
AATGACAC | 0.0353
ACTCATCG | 0.304
GGAAGTCC | -0.212
GCTGAGCA | 0.149
